Screen size: about 360,000 compounds; about 11,000 (3.1%) were called active. Many of the other results were omitted from the sample, so actives are more common in it than they were. Unmarked numbers belong to inactive results. No stated cut-off is given here; in the data, active means activity change below about -30%; inactive means the rest.
On the % scale 0 is the no-effect control and ±100 the full control effect.

The target in the test is D(1A) dopamine receptor (Homo sapiens) (UniProt P21728). Kind of test: Antagonist of Human D 1 Dopamine Receptor: qHTS. The settings on record: HEK293 TREx D1 cells, calcium flux, dopamine EC80; at 10 µM; active compounds read low. From the text: Dopamine receptors (DARs) are involved in the etiology and/or therapy of a number of neuropsychiatric and endocrine disorders. For instance, all receptor-based antiparkinsonian drugs work via stimulating the […] DAR subtype whereas all FDA-approved antipsychotic agents are antagonists of this receptor. […] There are three different types of allosteric modulators that we are seeking, two of which will stimulate or augment receptor signaling, allosteric agonists and potentiators, while the third, allosteric antagonists, will attenuate receptor signaling. The present primary screening assay measures compound antagonism after an EC80 addition of dopamine by tracking calcium flux in a […], inducible Hek293 Trex D1 cell line. NIH Chemical Genomics Center [NCGC] NIH Molecular Libraries Probe Centers Network [MLPCN] MLPCN Grant: NS064831-01 Assay Submitter (PI): David Sibley
Sequence of D(1A) dopamine receptor (Homo sapiens) (P21728 whole entry, looked up): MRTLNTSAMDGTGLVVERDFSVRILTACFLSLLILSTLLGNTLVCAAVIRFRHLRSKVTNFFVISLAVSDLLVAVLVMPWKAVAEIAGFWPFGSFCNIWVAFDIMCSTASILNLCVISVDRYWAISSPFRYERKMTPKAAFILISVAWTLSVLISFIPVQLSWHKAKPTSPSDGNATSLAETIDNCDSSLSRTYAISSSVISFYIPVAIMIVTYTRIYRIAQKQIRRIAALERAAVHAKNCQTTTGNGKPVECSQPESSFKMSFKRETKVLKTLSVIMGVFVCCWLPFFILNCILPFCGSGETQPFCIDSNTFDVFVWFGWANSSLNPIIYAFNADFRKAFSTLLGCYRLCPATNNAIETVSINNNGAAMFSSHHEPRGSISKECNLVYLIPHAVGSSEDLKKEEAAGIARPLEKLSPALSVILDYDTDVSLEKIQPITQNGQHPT
Freshly passaged cells are plated in 1536 well black, clear bottom plates at a density of 4000 cells/well in 3 ul of complete media containing 1x tetracycline inducer. After an overnight incubation at 30 C in 5% CO2, cells are loaded with 2 ul of the no wash Calcium Assay Kit (ABD Bioquest) and incubated at room temperature for 30 to 90 minutes. Agonist read: A 10 cycle (1 second/cycle) baseline measurement is taken and then the FDSS online 1536 pintool delivers 23 nl of compound library (as well as dopamine controls) to the plate. The plate is measured for kinetically at 1 cycle/sec for 180 seconds. Following the 180 second read, 1 ul of an EC80 (negative modulation assay) is delivered by an onboard pipette head. Measurements are taken kinetically for an additional 180 seconds.
Consider `c1cncc(CNCCc2c[nH]c3ccccc23)c1`, for which the activity change, negative = inhibition is -33.9% (active).
`Cc1cc(C(=O)OCC(=O)Nc2c(F)cccc2F)c(C)n1C1CC1`: the activity change, negative = inhibition was 2.31%.
The same measure for `CCOCCc1c(O)[nH]c(=S)[nH]c1=O`: -33.1% (active).
As to `Cn1cc(C(=O)OCC(=O)N2CCCC2)c2ccccc21`, the activity change, negative = inhibition is -0.659%.
The same measure for `Cn1c(O)c(C=Nc2ccc3c(c2)CCC3)c(=O)n(C)c1=O`: -5.53%.
Regarding `O=c1[nH]c(=S)n(C2CC2)c(O)c1/C=N/N1CCOCC1`, the activity change, negative = inhibition was -3.33%.
The same measure for `Cc1ccc(Cn2c(C)c3cnn(CC(=O)N4CCC5(CC4)OCCO5)c(=O)c3c2C)cc1`: -49.4% (active); for `C=CCn1c(O)c(/C=N/N2CCOCC2)c(=O)[nH]c1=S`: 6.62%.
The same measure for `CSc1nc2ccc(C)cc2c(=O)n1-c1cccnc1`: 7.08%.
The same measure for `COC(=O)C1=C(c2cccc(OCc3ccccc3)c2)C[C@@H]2CC[C@H]1N2C(=O)NNCc1ccccc1`: -14.3%.
In the case of `CC(=NC1CCN(Cc2ccccc2)CC1)c1c(O)n(C)c(=O)n(C)c1=O`, the activity change, negative = inhibition is -0.272%.
Turning to `O=C(CCCn1c(=O)[nH]c2cc(Cl)ccc2c1=O)N1CCC2(CC1)OCCO2`, the activity change, negative = inhibition was -7.09%.
The same measure for `CC(C)c1ccc(-n2c(O)c(/C=N/N3CCOCC3)c(=O)[nH]c2=S)cc1`: 21.3%.
The same measure for `CN1CCN(C(=O)COc2ccc(C(C)(C)C)cc2Br)CC1`: -15.7%; for `NCCc1ccc(S(=O)(=O)F)cc1`: -35.8% (active); for `O=C(CCNS(=O)(=O)c1ccccc1)Nc1ccc(Cl)cc1C(=O)c1ccccc1`: -6.99%.
The same measure for `CNC(=O)O/N=C(\N)Cc1csc2ccccc12`: -21.2%; for `CCN1C(=O)C(=Cc2c(C)n(CC(=O)NCC3CCCO3)c3ccccc23)C(=O)N(CC)C1=S` (stereo not given): -0.95%; for `Cc1ccc(-c2cc(C(=O)N3CCC4(CC3)OCCO4)no2)cc1`: -7.04%.
For `CC(C)CN1CCN(Cc2ccccc2C(F)(F)F)CC1CCO` (stereo not given), the activity change, negative = inhibition was 0.591%.
The same measure for `COC(=O)C1=C(c2ccc(C(C)=O)cc2)C[C@@H]2CC[C@H]1N2C(=O)NCCNC(C)=O`: 24%.
The same measure for `OC(Cn1c2ccccc2c2ccccc21)C[n+]1ccccc1` (stereo not given): 13.9%; for `Cn1cc(/C=C/c2nc3ccccc3c(=O)n2-c2ccccc2)c2ccccc21`: 11%.
The same measure for `COC(=O)C1=C(c2ccc(F)cc2F)C[C@@H]2CC[C@H]1N2C(=O)NC1CC1`: 25.8%; for `Cc1cccc(-n2c(O)c(/C=N/N3CCOCC3)c(=O)[nH]c2=S)c1`: -42.1% (active); for `Cc1cc(OCc2cc(C(=O)O)oc2C)c2c3c(c(=O)oc2c1)CCCC3`: 63%.
In the case of `CCOP(=O)(OCC)C(NC(=O)NC)C(N)=O` (stereo not given), the activity change, negative = inhibition is 4.22%.
The same measure for `Cn1c(O)c(C(=Nc2ccc(F)cc2)c2ccccc2)c(=O)n(C)c1=O`: -33.5% (active).
The same measure for `CCc1ccc(OCC(=O)N2CCN(CC(=O)Nc3ccccc3Cl)CC2)cc1`: -5.54%.
The same measure for `COC(=O)C1=C(c2cccc(OCc3ccccc3)c2)C[C@@H]2CC[C@H]1N2C(=O)NCc1ccc(Br)cc1`: -2.72%; for `O=C(NC(=S)N1C[C@H]2C[C@H](C1)c1cccc(=O)n1C2)c1ccc(F)cc1`: -0.512%; for `Cc1ccc(NC(=O)N(Cc2ccc3c(c2)OCO3)C2CCN(Cc3ccccc3)CC2)cc1F`: 2.05%.
As for `CC(C)c1ccc(OCC(=O)N2CCCN(C)CC2)cc1`, the activity change, negative = inhibition was -12.3%.
The same measure for `C[C@]12CC[C@H](O)C[C@H]1CC[C@@H]1C2CC[C@]2(C)[C@@H](C3=CC(=O)OC3)[C@@H](O)C[C@]12O` (stereo not given in full): -17.2%; for `CCN1CCN(c2ccc([N+](=O)[O-])cc2C#N)CC1`: 1.99%.
For `CCc1nc2ccccc2c(=O)n1-c1cccc(OC)c1`, the activity change, negative = inhibition was 2.19%.
With `CC(C)c1c(CN(C)C(C)Cc2ccccc2)n(C)n(-c2ccccc2)c1=O` (stereo not given), the activity change, negative = inhibition is -2.93%.
With `Cc1ccccc1NC(=O)COC(=O)c1cc(C)n(C2CC2)c1C`, the activity change, negative = inhibition is 2.42%.
The same measure for `COC(=O)C1=C(c2ccccc2OCc2ccccc2)C[C@@H]2CC[C@H]1N2C(=O)NCc1ccc(OC)cc1`: -30.4% (active); for `COc1c(O)ccc2c1-c1c3c(cc4c1C(C2)N(C)CC4)OCO3` (stereo not given): -68% (active); for `COC(=O)C1=C(c2ccc(-c3ccccc3)c(F)c2)C[C@@H]2CC[C@H]1N2C(=O)NCc1ccc(F)cc1`: -0.711%.
The same measure for `O=C(CN1CCCCC1)Nc1ccc(Br)cc1C(=O)c1ccccc1Cl`: -26.5%; for `CC(C)(C)[C@]1(O)C[C@@H]2OC(=O)C[C@@]23C(=O)O[C@@H]2OC(=O)[C@H](O)[C@]213`: 0.221%.
In the case of `Cc1nn(-c2ccccc2)c(C)c1NC(=O)COC(=O)Cc1ccccc1`, the activity change, negative = inhibition is -0.424%.
The same measure for `CC(C)c1ccc(OCC(=O)N2CCN(C)CC2)c(Br)c1`: -34.7% (active).
For `CNC(=O)N(C)c1nnc(C(C)(C)C)s1`, the activity change, negative = inhibition was 9.77%.
The same measure for `COC(=O)C1=C(c2ccc(F)cc2OCc2ccccc2)C[C@@H]2CC[C@H]1N2C(=O)NCc1ccc(C(C)(C)C)cc1`: -11.5%; for `CN(C)CC1CCCCC1=O` (stereo not given): 9.1%; for `Cc1ccc(C(C)C)c(OCC(=O)N2CCN(CC(=O)N3CCOCC3)CC2)c1`: 1.15%.
Consider `CC1=CC(=Cc2sc3ccccc3[n+]2C)C=C(C)O1`, for which the activity change, negative = inhibition was -35.2% (active).
The same measure for `CC(C)n1c(=O)c(C=Nc2ccc(Br)cc2)c(O)n(Cc2ccco2)c1=O`: 14%.
The same measure for `COC(=O)C1=C(c2ccc(F)cc2OCc2ccccc2)C[C@@H]2CC[C@H]1N2C(=O)NCc1ccc(Cl)cc1`: 12.1%.
Turning to `C/C(CCc1c[nH]c2ccccc12)=N\O`, the activity change, negative = inhibition was 1.61%.
`CC(C)Oc1cccc(C(=O)C2CCCN(C3CCOCC3)C2)c1` (stereo not given): the activity change, negative = inhibition is -26.6%.
The same measure for `COc1ccc(CNCCc2c[nH]c3ccccc23)cc1OC`: -8.11%; for `O=C(COC(=O)c1ccccc1)Nc1ccc(Cl)cc1C(=O)c1ccccc1`: -31.5% (active).
Turning to `COc1ccc(C2NCc3ccc4c(c3-n3cccc32)OCO4)cc1OC` (stereo not given), the activity change, negative = inhibition is -8.31%.
The same measure for `O=C(CCN1CCCCC1)NCC(=O)Nc1ccc(Br)cc1C(=O)c1ccccc1`: -20.3%.
The same measure for `CN(c1ccccc1)c1ccc([N+](=O)[O-])c2nonc12`: 0.138%; for `O=C(Nc1ccc(Cl)cc1C(=O)c1ccccc1)c1cc(Cl)cc(Cl)c1`: 23.8%; for `CN1CCc2cc3c(cc2[C@H]1[C@@H]1OC(=O)c2c1ccc1c2OCO1)OCO3`: -19.5%.
The same measure for `CN1CCN(C(=S)SCC(=O)Nc2ccc(Cl)cc2C(=O)c2ccccc2)CC1`: -39.4% (active); for `COC(=O)C1=C(c2ccc3ccccc3c2)C[C@@H]2CC[C@H]1N2C(=O)NCCO`: -40.5% (active); for `COc1ccccc1N=Nc1c(O)[nH]c(=S)[nH]c1=O`: -9.34%.
For the molecule `COC(=O)C1=C(c2ccc(Cl)c(C(F)(F)F)c2)C[C@@H]2CC[C@H]1N2C(=O)NC(C)C`, the activity change, negative = inhibition is -3.99%.
The same measure for `NCC(O)c1ccc(O)cc1` (stereo not given): -66.9% (active).
The same measure for `CC(Cc1ccccc1)NCCC(c1ccccc1)c1ccccc1` (stereo not given): 15.9%; for `COc1ccc(-c2nc(CS(=O)CC(=O)N3CCC4(CC3)OCCO4)c(C)o2)cc1` (stereo not given): -3.25%.
`Cc1ccc(-n2c(/C=C/c3cccc(C(F)(F)F)c3)nc3ccccc3c2=O)cc1`: the activity change, negative = inhibition was 11.5%.
The same measure for `COc1ccccc1N=C1SCCCN1C`: -10.1%.

Values taken from PubChem BioAssay AID504652 (National Center for Advancing Translational Sciences (NCATS), 2011).
